Several values for one entry are separate records, joined by “and”; a condition that tells them apart may be missing. Equal entries are not always repeated. Structures can show the parent of a compound that is named as a salt. Unmarked numbers belong to inactive results.
Tested on: Plasmodium falciparum NF54/iGP1_RE9H ulg8 stage V gametocytes
Experiment: gametocyte viability (luciferase signal relative to DMSO control) (% of DMSO control); higher = less gametocytocidal activity, active = 50 or less
Details: exposure time: 72 h
In short: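 NF54/iGP1_RE9Hulg8 stage V gametocytes (day 12; ~2.5% gametocytemia, 3% hematocrit) were incubated with compounds at 10 µM or 1 µM final, in one well each, for 72 h at 37 °C in medium with 0.5% Albumax II. Luminescence after D-luciferin addition was read on an IVIS Lumina II. Viability refers to the mean of plate DMSO vehicle wells.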

SMILES	gametocyte viability (concentration: 1 µM)	gametocyte viability (concentration: 10 µM)
O=C(Cc1ccc(-c2ccc(OCCN3CCOCC3)cc2)cn1)NCc1ccccc1	99.7	113
CCS(=O)(=O)c1cccc(-c2cc(C(=O)NC3CCN(C)CC3)c(C)c3[nH]c4ncc(C)cc4c23)c1	106	84.2
CN(c1ncccc1CNc1nc(Nc2ccc3c(c2)CC(=O)N3)ncc1C(F)(F)F)S(C)(=O)=O	117	112
C=CC(=O)N1CCC[C@@H](n2nc(-c3ccc(Oc4ccccc4)cc3)c3c(N)ncnc32)C1	106	104
COC(=O)c1ccc2c(C(=Nc3ccc(N(C)C(=O)CN4CCN(C)CC4)cc3)c3ccccc3)c(O)[nH]c2c1 [BIBF1120 (Vargatef)]	96	108
NC1(c2ccc(-c3nc4ccn5c(=O)[nH]nc5c4cc3-c3ccccc3)cc2)CCC1 [MK-2206 dihydrochloride]	97.5	63.9
COc1cc2ncnc(Nc3cccc(Cl)c3)c2cc1OC	109	104
COc1cc(Nc2c(C#N)cnc3cc(OCCCN4CCN(C)CC4)c(OC)cc23)c(Cl)cc1Cl [Bosutinib (SKI-606)]	86.4	98.1
Fc1cc(-c2cccc3ncc(-c4cnn(C5CCNCC5)c4)nc23)cc(F)c1CN1CCOCC1	107	80
CNC(=O)c1cc(Oc2ccc(NC(=O)Nc3ccc(Cl)c(C(F)(F)F)c3)c(F)c2)ccn1 [Regorafenib (BAY 73-4506)]	95.1	99.1
C=CC(=O)c1ccc2ccccc2c1	101	106
Cc1cc(Nc2cc(N3CCN(C)CC3)nc(Sc3ccc(NC(=O)C4CC4)cc3)n2)n[nH]1 [VX-680 (MK-0457, Tozasertib)]	97.5	84.3
N#CC(C#N)=C(N)/C(C#N)=C/c1cc(O)c(O)c(O)c1	110	113
CN([C@@H](Cc1ccc(OS(=O)(=O)c2cccc3cnccc23)cc1)C(=O)N1CCN(c2ccccc2)CC1)S(=O)(=O)c1cccc2cnccc12	93.8	81.8
CC(=O)Nc1nc(C)c(-c2ccc(Cl)c(S(=O)(=O)NCCO)c2)s1	81.5	13.6 (active)
O=C1NC(=O)/C(=C/c2ccc3nccc(-c4ccncc4)c3c2)S1	101	103
COc1cc(N2CCC(N3CCN(C)CC3)CC2)ccc1Nc1ncc(Cl)c(Nc2ccccc2S(=O)(=O)C(C)C)n1	73.9	41.9 (active)
c1cncc(CN2CCC(n3ncc4c(N5CCOCC5)nc(-c5ccc6[nH]ccc6c5)nc43)CC2)c1	95.7	103
N#Cc1c(O)c2c(-c3ccc(-c4ccccc4O)cc3)csc2[nH]c1=O	97.7	105
Clc1ccc(Nc2nnc(Cc3ccncc3)c3ccccc23)cc1 [Vatalanib dihydrochloride (PTK787)]	111	115
CCN1CCN(Cc2ccc(-c3cc4c(N[C@H](C)c5ccccc5)ncnc4[nH]3)cc2)CC1	96.1	52.6

SMILES	gametocyte viability (concentration: 1 µM)	gametocyte viability (concentration: 10 µM)
Cc1cc(Nc2nc(N[C@@H](C)c3ccc(F)cc3)c(C#N)cc2F)n[nH]1	97.5	99.6
CN(C)Cc1cccc(N=C(c2ccccc2)c2c(O)[nH]c3cc(C(N)=O)ccc23)c1	109	122
Nc1nc2ncnc-2c[nH]1 [2-Aminopurine]	97.6	103
Cc1c(NC(=O)OC[C@@H]2COCCN2)cn2ncnc(Nc3ccc4c(cnn4Cc4cccc(F)c4)c3)c12	85.8	96
Cc1csc(-c2nnc(Nc3ccc(Oc4ncccc4-c4ccnc(N)n4)cc3)c3ccccc23)c1	103	112
FC(F)c1nc2ccccc2n1-c1nc(N2CCOCC2)nc(N2CCOCC2)n1	98.5	108
O=c1c(-c2ccc(O)cc2)coc2cc(O)cc(O)c12 [Genistein]	95.5	83.9
NC(N)=NCCNS(=O)(=O)c1cccc2cnccc12	107	107
CS(=O)(=O)N1CCN(Cc2cc3nc(-c4cccc5[nH]ncc45)nc(N4CCOCC4)c3s2)CC1	97.2	108
O=C(NOCC(O)CO)c1cc(Br)c(F)c(F)c1Nc1ccc(I)cc1F (stereo unspecified)	99.1	97.3
O=C(O)c1ccc(Nc2ncc3c(n2)-c2ccc(Cl)cc2C(c2c(F)cccc2F)=NC3)cc1	102	103
CCOc1ccn(-c2ccc(F)cc2)c(=O)c1C(=O)Nc1ccc(Oc2ccnc(N)c2Cl)c(F)c1	95.8	92.2
CCN(CCO)CCCOc1ccc2c(Nc3cc(CC(=O)Nc4cccc(F)c4)[nH]n3)ncnc2c1 [Barasertib (AZD1152-HQPA)]	104	93.1
C[C@@H]1CCN(C(=O)CC#N)C[C@@H]1N(C)c1ncnc2[nH]ccc12	107	110
O=C1c2ccccc2-c2n[nH]c3cccc1c23	95.3 and 98.9	90.5 and 106
C[C@@H](Oc1cc(-n2cnc3ccc(CN4CCN(C)CC4)cc32)sc1C(N)=O)c1ccccc1C(F)(F)F	103	81.6
COC(=O)Nc1ccc(-c2nc(N3CCOCC3)c3cnn(C4CCN(C(=O)OC)CC4)c3n2)cc1	97.3	97.2
N#C/C(=C\c1ccc(O)c(O)c1)C(N)=O	93.5	98
NC(=O)c1ccc(-c2nc(-c3ccccn3)c(-c3ccc4c(c3)OCO4)[nH]2)cc1	101	125
Nc1cc(C(F)(F)F)c(-c2cc(N3CCOCC3)nc(N3CCOCC3)n2)cn1	107	98.6
Cn1cnc2c(F)c(Nc3ccc(Br)cc3Cl)c(C(=O)NOCCO)cc21 [AZD6244 (Selumetinib)]	102	105

SMILES	gametocyte viability (concentration: 1 µM)	gametocyte viability (concentration: 10 µM)
C#Cc1cccc(Nc2ncnc3cc(OCCOC)c(OCCO)cc23)c1 [OSI-420 (Desmethyl Erlotinib)]	92.8	97
CN1CCN(CCOc2cc(OC3CCOCC3)c3c(Nc4c(Cl)ccc5c4OCO5)ncnc3c2)CC1 [Saracatinib (AZD0530)]	94.4	92.2
Oc1cccc(-c2nc(N3CCOCC3)c3oc4ncccc4c3n2)c1	115	111
Cc1[nH]c(/C=C2\C(=O)Nc3ccccc32)c(C)c1CCC(=O)O	96.9	105
O=C(O)c1cc(NCc2cc(O)ccc2O)ccc1O [2-Hydroxy-5-(2,5-dihydroxybenzylamino)benzoic acid]	103	109
COc1cc2ncnc(Nc3ccc(F)c(Cl)c3)c2cc1OCCCN1CCOCC1 [Gefitinib (Iressa)]	95.3	92.8
O=P(O)(O)C(O)c1ccc2ccccc2c1 (stereo unspecified) [Hydroxy-2-naphthalenylmethylphosphonic acid]	95.7	90.5
N#CC(=Cc1ccc(O)c(O)c1)C(=O)NCc1ccccc1	95.7	101
CCS(=O)(=O)Nc1ccc2[nH]c(O)c(C(=Nc3ccc(CN4CCCCC4)cc3)c3ccccc3)c2c1 [Hesperadin]	110	108
N#CCNC(=O)c1ccc(-c2ccnc(Nc3ccc(N4CCOCC4)cc3)n2)cc1	98.5	97.1
COc1cccc(-c2cc(=O)c3ccccc3o2)c1N	97.3 and 93.2	64.5 and 69.7
Cn1cnc(-c2cc3nccc(Oc4ccc(NC(=S)NC(=O)Cc5ccccc5)cc4F)c3s2)c1	90.2	93.5
CC(C)(C)n1nc(-c2ccc(Cl)cc2)c2c(N)ncnc21	97	99.4
CC(C)n1nc(-c2cc3cc(O)ccc3[nH]2)c2c(N)ncnc21	105	103
CC[C@H](Nc1ncnc2[nH]cnc12)c1nc2cccc(F)c2c(=O)n1-c1ccccc1	95.1	95.9
N#C/C(=C\c1cc(Cl)cc(Cl)c1)c1cccnc1	98.1	101
O=C1Cc2c([nH]c3ccc(Br)cc23)-c2ccccc2N1 [Kenpaullone]	62.2	16.3 (active)
Nc1nccc(Oc2ccc(NC(=O)c3c[nH]cc(-c4ccc(F)cc4)c3=O)cc2F)c1Cl	102	114
CCCNC(=O)Nc1ccc(Oc2ncnc3cc(OC)c(OC)cc23)cc1Cl	97.6	104
COc1ccc(-c2ccc3c(N4CCOC[C@@H]4C)nc(N4CCOC[C@@H]4C)nc3n2)cc1CO	96.5	78.9
CNC(=O)c1cc(Oc2ccc(NC(=O)Nc3cc(C(C)(C)C)nn3-c3ccc4ncccc4c3)c(F)c2)ccn1 [DCC-2036 (Rebastinib)]	103	107
